Measurements as given in PubChem BioAssay AID1159580 (chemical genetic matrix, 2015).
Where “and” joins values, the source holds several entries; their conditions need not be identical. Equal values may be shown once. Out of some 5,500 compounds screened, about 2,000 (36%) were called active. About 18% were inconclusive and are not listed. No stated cut-off is given here; in the data, active means normalized growth mostly below about 0.91 (no sharp cut-off); inconclusive means no clear call, values can overlap the other calls; inactive means mostly above about 0.92. The list shows a part of the results.

Assay: chemical genetic growth profiling, strain panel (AID 1159580);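 further: tested at 20 µM; growth read once vehicle control cultures reached saturation at 30 °C; 1 = growth at the plate median or of vehicle wells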
Conditions: S. cerevisiae deletion strains, growth OD

Measured: normalized growth

NCCS
inactive: locus YAL013W, strain DEP1, stronger effect = lower value 1 | locus YAL021C, strain ccr4, stronger effect = lower value 0.977 | locus YAL026C, strain drs2, stronger effect = lower value 0.99 | locus YAL030W, strain snc1, stronger effect = lower value 1.01 | locus YAL040C, strain CLN3, stronger effect = lower value 0.985 | locus YBL061C, strain skt5, stronger effect = lower value 0.988 | locus YBR009C, strain hhf1, stronger effect = lower value 0.988 | locus YBR021W, strain FUR4, stronger effect = lower value 1 | locus YBR023C, strain chs3, stronger effect = lower value 0.987 | locus YBR171W, strain sec66, stronger effect = lower value 0.998 | locus YBR229C, strain ROT2, stronger effect = lower value 1.01 | locus YBR231C, strain swc5, stronger effect = lower value 0.991 | locus YBR279W, strain paf1, stronger effect = lower value 1 | locus YCL011C, strain gbp2, stronger effect = lower value 0.982 | locus YCL016C, strain dcc1, stronger effect = lower value 0.976 | locus YCL029C, strain bik1, stronger effect = lower value 1.02 | locus YCL061C, strain MRC1 (second series), stronger effect = lower value 1.01 | locus YCL061C, strain MRC1, stronger effect = lower value 1 | locus YCL069W, strain vba3, stronger effect = lower value 0.992 | locus YCR088W, strain abp1, stronger effect = lower value 0.994 | locus YDL005C, strain med2, stronger effect = lower value 0.981 | locus YDL035C, strain GPR1, stronger effect = lower value 1.02 | locus YDL040C, strain nat1, stronger effect = lower value 0.992 | locus YDL074C, strain BRE1, stronger effect = lower value 1.02 | locus YDL101C, strain DUN1, stronger effect = lower value 1.01 | locus YDL134C, strain PPH21, stronger effect = lower value 1.02 | locus YDL185W, strain tfp1, stronger effect = lower value 1 | locus YDL192W, strain arf1, stronger effect = lower value 1.01 | locus YDR001C, strain nth1, stronger effect = lower value 0.997 | locus YDR069C, strain doa4, stronger effect = lower value 0.988 | locus YDR101C, strain arx1, stronger effect = lower value 1 | locus YDR137W, strain rgp1, stronger effect = lower value 1 | locus YDR150W, strain NUM1, stronger effect = lower value 1.01 | locus YDR159W, strain sac3, stronger effect = lower value 0.986 | locus YDR162C, strain NBP2, stronger effect = lower value 1.01 | locus YDR195W, strain ref2 0.923 | locus YDR297W, strain sur2, stronger effect = lower value 0.999 | locus YDR318W, strain mcm21, stronger effect = lower value 1.01 | locus YDR334W, strain swr1, stronger effect = lower value 0.972 | locus YDR335W, strain msn5, stronger effect = lower value 0.991 | locus YDR363W, strain ESC2, stronger effect = lower value 1.03 | locus YDR388W, stronger effect = lower value 1.01 | locus YDR392W, strain spt3, stronger effect = lower value 0.969 | locus YDR502C, strain sam2, stronger effect = lower value 1.01 | locus YEL003W, strain gim4, stronger effect = lower value 0.986 | locus YEL037C, strain rad23, stronger effect = lower value 0.983 | locus YEL061C, strain CIN8 (second series), stronger effect = lower value 0.976 | locus YEL061C, strain CIN8, stronger effect = lower value 1.01 | locus YER002W, strain NOP16, stronger effect = lower value 0.992 | locus YER015W, strain faa2, stronger effect = lower value 0.995 | locus YER016W, strain bim1, stronger effect = lower value 1 | locus YER110C, stronger effect = lower value 1.02 | locus YER111C, strain swi4, stronger effect = lower value 0.986 | locus YER155C, strain BEM2 (second series), stronger effect = lower value 0.982 | locus YER155C, strain BEM2, stronger effect = lower value 1.01 | locus YER167W, strain BCK2, stronger effect = lower value 1.02 | locus YFR010W, strain ubp6, stronger effect = lower value 0.981 | locus YGL078C, strain dbp3, stronger effect = lower value 1.02 | locus YGL086W, strain mad1, stronger effect = lower value 1.01 | locus YGL167C, strain pmr1, stronger effect = lower value 0.982 | locus YGL173C, strain kem1, stronger effect = lower value 0.986 | locus YGL227W, strain vid30, stronger effect = lower value 0.984 | locus YGL240W, strain doc1, stronger effect = lower value 0.976 | locus YGL248W, strain PDE1, stronger effect = lower value 1.01 | locus YGL253W, strain hxk2, stronger effect = lower value 0.979 | locus YGR078C, strain PAC10, stronger effect = lower value 1.02 | locus YGR135W, strain pre9, stronger effect = lower value 1.02 | locus YGR229C, strain SMI1, stronger effect = lower value 1.01 | locus YGR252W, strain gcn5, stronger effect = lower value 1.04 | locus YHR013C, strain ard1, stronger effect = lower value 0.972 | locus YHR027C, strain rpn1, stronger effect = lower value 0.985 | locus YHR030C, strain SLT2, stronger effect = lower value 1.02 and 1.03 | locus YHR079C, strain IRE1 (second series), stronger effect = lower value 1.02 | locus YHR079C, strain IRE1, stronger effect = lower value 1.04 | locus YHR094C, strain hxt1, stronger effect = lower value 1.01 | locus YHR129C, strain ARP1, stronger effect = lower value 1.01 | locus YHR142W, strain chs7, stronger effect = lower value 0.984 | locus YHR200W, strain rpn10, stronger effect = lower value 1.02 | locus YIL066C, strain RNR3, stronger effect = lower value 1.02 | locus YIL073C, strain SPO22, stronger effect = lower value 1.02 | locus YIL125W, strain kgd1, stronger effect = lower value 1.01 | locus YIR030C, strain dcg1, stronger effect = lower value 1.03 | locus YJL092W, strain hpr5, stronger effect = lower value 0.997 | locus YJL095W, strain BCK1 (second series), stronger effect = lower value 0.996 | locus YJL095W, strain BCK1, stronger effect = lower value 1.01 and 1.02 | locus YJL115W, strain asf1, stronger effect = lower value 0.966 | locus YJL129C, strain trk1, stronger effect = lower value 0.995 | locus YJL134W, strain LCB3, stronger effect = lower value 1.01 | locus YJL154C, strain vps35, stronger effect = lower value 0.988 | locus YJL164C, strain tpk1, stronger effect = lower value 0.99 | locus YJL166W, strain qcr8, stronger effect = lower value 1 | locus YJL168C, strain set2, stronger effect = lower value 1.02 | locus YJL187C, strain SWE1 (second series), stronger effect = lower value 1.01 | locus YJL187C, strain SWE1, stronger effect = lower value 0.992 | locus YJR043C, strain POL32, stronger effect = lower value 1.01 | locus YJR066W, strain TOR1, stronger effect = lower value 0.998
